BCLXL inh: inhibitors of human Bcl-xL, primary screen, biochemical, fluorescence polarization, HTS. Bcl-2-like protein 1 (Homo sapiens), Q07817. GST-Bcl-xL / FITC-Bim BH3 peptide fluorescence polarization. inhibition, % at 10.9 µM. hit rate 0.7% among 320,000;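 active means inhibition above the mean of all tested compounds plus 3 SD, cutoff set per campaign, cut at about 30% in these data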;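 further: 0% = DMSO wells and 100% = unlabeled Bim-BH3 peptide competitor; inhibitors lower millipolarization by displacing the labeled peptide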
Target sequence (Q07817 whole entry, looked up): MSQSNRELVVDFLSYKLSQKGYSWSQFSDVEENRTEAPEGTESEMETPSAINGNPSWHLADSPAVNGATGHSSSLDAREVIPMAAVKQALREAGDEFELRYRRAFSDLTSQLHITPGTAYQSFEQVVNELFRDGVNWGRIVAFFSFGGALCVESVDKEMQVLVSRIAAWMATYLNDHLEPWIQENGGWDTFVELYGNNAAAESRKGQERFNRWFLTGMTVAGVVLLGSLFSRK
Mcl1 Bid PPI: Mcl-1/Bid binding inhibitors, primary screen, biochemical, TR-FRET, 1536-well; Induced myeloid leukemia cell differentiation protein Mcl-1 (Homo sapiens), Q07820; TR-FRET Mcl-1/Bid-Dy647 peptide binding; inhibition, % at 21.7 µM; hit rate 0.97% among 220,000;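 active means compounds that cut the binding signal by more than half at the single screening dose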;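 further: His-tagged Mcl-1 with europium anti-His antibody binding Bid BH3 peptide; 0% = Mcl-1 plus peptide wells and 100% = peptide-only wells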
Target sequence (Q07820 whole entry, looked up): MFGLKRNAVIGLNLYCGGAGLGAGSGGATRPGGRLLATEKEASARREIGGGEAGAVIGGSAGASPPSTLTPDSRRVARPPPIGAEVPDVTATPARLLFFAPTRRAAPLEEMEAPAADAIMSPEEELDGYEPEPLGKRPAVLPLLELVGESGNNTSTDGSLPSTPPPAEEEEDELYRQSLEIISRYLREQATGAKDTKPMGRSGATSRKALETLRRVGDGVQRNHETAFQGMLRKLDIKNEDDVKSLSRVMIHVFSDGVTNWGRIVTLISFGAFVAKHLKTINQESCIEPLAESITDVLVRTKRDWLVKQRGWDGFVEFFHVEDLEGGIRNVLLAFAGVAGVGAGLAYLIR
MCL1 BIM primary: inhibitors of MCL1 binding to BIM-BH3, primary screen, biochemical, fluorescence polarization. GST-MCL1 / FITC-Bim-BH3 fluorescence polarization. inhibition, % at 10.9 µM. hit rate 0.68% among 320,000. AID 2057, 2009;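 active means inhibition above the mean inhibition of all tested compounds plus 3 SD, set per campaign, cut at about 40% in these data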;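 further: 0% = DMSO wells and 100% = unlabeled Bim-BH3 peptide control; higher means more loss of mP so more displacement of Bim peptide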
GLD-1 RNA inh: GLD-1/TGE RNA complex disruptors, primary screen, biochemical, fluorescence polarization. Female germline-specific tumor suppressor gld-1 (Caenorhabditis elegans), Q17339. purified GLD-1 + fluorescein TGE RNA. inhibition, % at 5.96 µM. hit rate 0.44% among 320,000. AID 2280, 2010;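 active means percent inhibition above a per-plate cutoff, the plate mean of test compounds plus 3 SD, cut at about 30% in these data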;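 further: 0% = DMSO wells with GLD-1 and probe and 100% = wells lacking GLD-1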
Mcl1 Noxa PPI: Mcl-1/Noxa binding inhibitors, primary screen, biochemical, TR-FRET, 1536-well. inhibition, % at 21.7 µM. TR-FRET Mcl-1/Noxa peptide binding, 2 h. hit rate 1.5% among 220,000. Induced myeloid leukemia cell differentiation protein Mcl-1 (Homo sapiens), Q07820;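 active means compounds that cut the protein-peptide binding signal by more than 50% relative to plate controls in a single-dose test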;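 further: His-tagged Mcl-1 with rhodamine Noxa BH3 peptide and terbium anti-His antibody; 0% = Mcl-1 plus Noxa peptide wells and 100% = peptide-only wells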
Bim-Mcl-1: inhibitors of Bim peptide binding to Mcl-1, primary screen, biochemical, bead-based flow cytometry, multiplex; Induced myeloid leukemia cell differentiation protein Mcl-1 (Homo sapiens), Q07820; hit rate 0.1% among 190,000; Bim peptide-Mcl-1 binding; inhibition, % at 10 µM; in the data active means inhibition above about 40%;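 further: 0% = no compound tracer wells and 100% = peptide blocker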
Numbers without * were called inactive; x = not tested or not shown. Only some compounds are listed: those with a hit (about 2.3% of all), similar ones and a draw of the others.

SMILES	BCLXL inh	Mcl1 Bid PPI	MCL1 BIM primary	GLD-1 RNA inh	Mcl1 Noxa PPI	Bim-Mcl-1
O=C(Nc1cc2c(oc1=O)CCCC2=O)c1ccc(Cl)cc1	6	-66	31	3	57*	-1
Cc1cc(C(=O)CSc2nnc(-c3cccs3)n2Cc2ccccc2)c(C)n1C	-8	-54	-5	6	-3	-1
CCOc1ccc(N2C(=O)CC(NC3CCN(C(=O)c4cccs4)CC3)C2=O)cc1 (stereo not drawn)	3	x	9	7	x	x
C/C(=N/NC(=O)c1ccccn1)c1ccc(O)cc1	0	96*	-10	-7	1	x
Cc1nc(NC(=O)c2ccco2)sc1-c1csc(Nc2ccc(Cl)cc2Cl)n1	2	87*	1	-8	100*	10
CNc1ccc(Br)cc(C(=O)/C=C/c2cccc(OC)c2OC)c1=O	12	0	5	16	70*	19
COc1ccc(CCNC(=O)COc2ncnc3cc([N+](=O)[O-])ccc23)cc1	10	1	4	2	32	1
CCCCCn1c(C)c2c(OCC)cccc(=O)c2c1C	8	-96	10	4	12	x
CCOc1ccc(S(=O)(=O)Nc2nc3ccccc3nc2-n2ccc(=NC(=O)c3cccs3)cc2)cc1	-3	-84	2	2	-132	-1
CCOC(=O)N1CCC(N2CCN(S(=O)(=O)c3ccc(Cl)cc3)CC2)CC1	-1	55*	-5	-6	23	2
O=C(c1c(F)cccc1F)N1CCCC(c2nc(-c3ccc(F)cc3)no2)C1 (stereo not drawn)	7	x	12	0	x	x
CC(=O)N1CCc2c(sc(NC(=O)c3ccc4c(c3)OCCO4)c2C#N)C1	4	-17	6	-3	26	1
COc1ccc(/C=C2\C(=O)N(c3c(Cl)cc(Cl)cc3Cl)N=C2NC(=O)c2cccc([N+](=O)[O-])c2)cc1	9	24	6	5	106*	0
Nc1nccnc1C(=O)OCC(=O)NCCc1ccc(S(N)(=O)=O)cc1	35*	x	37	27	x	x
O=S(=O)(Nc1ccc2nc(-c3ccc(Br)o3)[nH]c2c1)c1ccccc1	x	-30	x	x	52*	-1
COc1ccc(/C=C/c2n[nH]c(=O)c(C#N)c2C)cc1	2	x	-2	0	x	x
O=C(NCc1ccco1)c1ccc2c(=O)n(Cc3ccco3)c(SCC(=O)N3CCCC3)nc2c1	4	0	17	-2	54*	-2
CN(c1ccc(C(=O)Nc2ccc(CC#N)cc2)cc1)S(C)(=O)=O	5	-5	1	4	19	-3
COc1ccc(N2C(=O)[C@H]3[C@@H](C2=O)C2c4ccccc4C=NN2[C@H]3C(=O)C(C)(C)C)cc1 (stereo partly drawn)	1	-16	4	4	20	x
COCCN1C(=O)C(=O)/C(=C(/O)c2ccc(S(=O)(=O)N3CCOCC3)cc2)C1c1cccc(Cl)c1 (stereo not drawn)	0	66*	-3	2	40	x
CCOC(=O)N1CCN(Cc2cn3ccccc3n2)CC1	4	56*	2	-8	8	-6
COc1ccc(C2(c3ccc(OC)cc3)NC(=O)N(CC(=O)NC3CCS(=O)(=O)C3)C2=O)cc1 (stereo not drawn)	x	x	x	2	x	x
Cc1ccc(S(=O)(=O)N2CCN(C(=O)c3cccc(-n4cccc4)c3)CC2)cc1	8	x	16	-5	x	x
COc1ccc(S(=O)(=O)NCc2ccc3c(c2)cc(C)n3C)cc1	13	-30	13	11	10	0
N#C/C(=C(/O)c1ccc([N+](=O)[O-])cc1)c1nc2ccccc2[nH]1	0	-5	4	1	17	x
SMILES	BCLXL inh	Mcl1 Bid PPI	MCL1 BIM primary	GLD-1 RNA inh	Mcl1 Noxa PPI	Bim-Mcl-1
COc1ccc(CCNC(=O)c2cc(S(=O)(=O)N3CCOCC3)ccc2F)cc1	-3	x	-3	6	x	x
O=C(O)C1=C[C@H](C2CC2)C[C@H](OCCCCO)O1	6	-13	7	0	-21	44*
CCC(O)C1CCN(C(=O)c2ccc(OC3CCN(Cc4ccccn4)CC3)cc2)CC1 (stereo not drawn)	11	x	10	3	x	x
CS(=O)(=O)N1CCC(Oc2cccc(C(=O)NCCCC3CCCC3)c2)CC1	1	x	-2	1	x	x
C=CCn1c(SCC(=O)O)nnc1-c1cccc(Cl)c1	3	-42	-14	8	70*	2
O=C(C1CCN(CCCc2ccccc2)CC1)N(CCc1ccccc1)Cc1ccccc1	6	29	5	1	19	-7
Cc1ccc(S(=O)(=O)N2[C@@H](c3ccc(Br)cc3)C(C(=O)O)=CC[C@H]2c2ccc3c(c2)OCO3)cc1	x	x	x	0	x	x
CCOc1ccccc1NC(=O)/C=C/C(N)=O	5	17	2	11	98*	-4
C=CCc1cccc([C@@H]2[C@@H](C)CC[C@H]3C(=O)N4[C@@H](c5cc(OC)c(OC)c(OC)c5)c5[nH]c6ccccc6c5C[C@H]4C(=O)N23)c1	6	-13	4	9	0	-1
O=C(CSc1ccccc1)NCC(c1ccco1)N1CCCCC1 (stereo not drawn)	-3	x	-4	3	x	x
Cc1cc(-c2nn(-c3ccccc3)cc2/C=C2\SC(N)=NC2=O)ccc1OC(C)C	-3	0	-5	-1	-3	94*
OC(CNC1CCCC1)COc1ccc(-c2ccccc2)cc1 (stereo not drawn)	6	-6	1	8	11	0
CCOC(=O)c1c(C)[nH]c(C(=O)CSc2nc3ccccc3o2)c1C	8	-7	0	0	69*	-1
Cc1ccc2c(c1)c1ccc3c(c1n2C)C(=O)C=CC3=O	x	23	x	x	108*	x
CCc1nc(N2CCN(C(=O)CCl)CC2)c2c3c(sc2n1)CC(C)CC3 (stereo not drawn)	2	x	2	11	x	x
Cc1cc(C)n2nc(C(=O)Nc3ccc4c(c3)OCO4)nc2n1	13	-41	8	4	54*	0
NC1=NC(=O)/C(=C/c2cn(CCC(=O)O)nc2-c2ccc(F)cc2)S1	2	11	8	-3	55*	-14
Oc1cc(Nc2cccnc2)cc2cccnc12	x	x	x	4	x	x
Cc1cccc(Nc2nnc(SC/C(O)=C(\C#N)c3nc4ccccc4[nH]3)s2)c1	13	-23	-2	5	52*	-3
CN(C)c1ccnc2sc(C(N)=O)c(N)c12	4	97*	11	2	-2	0
O=C(O)c1ccc(NC2=C/C(=N/S(=O)(=O)c3ccccc3)c3ccccc3C2=O)cc1	x	-2	x	x	93*	3
COC(=O)c1ccc(NC(C)=O)cc1O	x	-11	x	x	2	-7
Fc1cccc(F)c1/C=C/c1ccc2ccccc2n1	-3	23	-8	1	12	0
CC(=O)c1c(N=CN(C)C)nc(C)nc1-c1ccccc1	6	89*	3	11	11	0
